Screening data: PubChem, several laboratories
MazF activator = MazEF (E. coli) toxin RNase activation; FAM/BHQ RNA-DNA oligo cleavage fluorescence, 5 h; 0.32% of 350,000 active; activation, % at 20 µM; P0AE70; in the data active = activation above about 50%
Target sequence (P0AE70 whole entry, looked up): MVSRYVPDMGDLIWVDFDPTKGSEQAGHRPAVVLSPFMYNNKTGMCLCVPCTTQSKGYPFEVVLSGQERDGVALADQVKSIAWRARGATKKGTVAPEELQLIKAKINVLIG
DUSP3 inh = inhibitors of human VHR1 phosphatase (DUSP3); P51452; recombinant VHR phosphatase, pNPP absorbance; inhibition, % at 13.3 µM; 0.52% of 290,000 active; AID 1654; in the data active = inhibition above about 50%
Target sequence (P51452 whole entry, looked up): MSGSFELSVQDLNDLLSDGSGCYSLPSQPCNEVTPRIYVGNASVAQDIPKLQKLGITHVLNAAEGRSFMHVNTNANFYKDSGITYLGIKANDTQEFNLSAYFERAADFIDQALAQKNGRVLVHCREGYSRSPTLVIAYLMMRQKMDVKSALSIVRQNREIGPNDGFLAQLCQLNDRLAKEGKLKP
Bead autofluor = compound fluorescence in toxin protease inhibitor counterscreen. 3.1% of 360,000 active. fluorescence intensity (concentration not given with the values). compound autofluorescence counterscreen, microsphere flow cytometry; stronger effect = higher value. AID 624483; in the data active = fluorescence intensity above about 16000; inconclusive = no clear call, values can overlap the other calls
BoNT F protease = inhibitors of Botulinum neurotoxin F light chain protease. Multiplex microsphere protease cleavage assay, flow cytometry. 0.22% of 360,000 active. AID 588497. inhibition, % at 10 µM; in the data active = inhibition above about 35%, passing the limit was not always enough; inconclusive = no clear call, values can overlap the other calls; note: plate controls were buffer without enzyme for full effect and enzyme alone for no effect
BoNT A protease = BoNT A light chain protease inhibition. multiplex microsphere protease substrate cleavage, flow cytometry. inhibition, % at 10 µM. 0.17% of 360,000 active; note: plate controls were buffer without enzyme for full effect and enzyme alone for no effect
Anthrax LF inh2 = anthrax lethal factor protease inhibition; 0.12% of 360,000 active; AID 588501; multiplex microsphere protease cleavage assay, LF; inhibition, % at 10 µM; note: plate controls were buffer without enzyme for full effect and enzyme alone for no effect
The depositor's hits bear a star; ? = inconclusive; . = no result shown. The list is not random: actives were taken first. Their share in the collection is about 4%. Cut-off read from the data, not from the text of the source, unless noted: active = inhibition above about 30%; inconclusive = no clear call, values can overlap the other calls; inactive = below that.

SMILES	MazF activator	DUSP3 inh	Bead autofluor	BoNT F protease	BoNT A protease	Anthrax LF inh2
CCN(CC)CCCN=C(C)c1c(O)n(-c2ccccc2)c(=O)[nH]c1=O	-7	-8	22362*	0	?	-2
O=C(Nc1nnc(SCc2ccccc2)s1)c1cccs1	2	13	2670	0	0	-2
Clc1ccc(CCNc2nc3ccccc3n3nnnc23)cc1	-16	50*	6521	-12	0	-10
C=CCSc1nnc(CNS(=O)(=O)c2ccc(C)cc2)n1C	-3	10	5394	-7	-3	4
O=c1cc(O)c2c(=O)n(C3CCCCC3)c3ccccc3c2o1	5	-1	22987*	2	0	2
CCN(CC)CCNC(=O)c1c(C)oc2cc(Br)c(OC)cc12	9	14	21610*	7	4	-4
Cc1ccc(NC(=O)CCC2CC(C)(C)OC2=O)cc1 (centres undefined)	-1	8	4564	-4	0	-2
CC(=O)Nc1ccc(NC(=O)c2c(-c3ccccc3Cl)noc2C)c(C)c1	1	10	5657	1	0	-2
Cc1nc(CC(=O)N2CCN(c3cccc(C)c3C)CC2)cs1	-5	10	20386*	-6	-1	2
Cc1ccc(-c2nc3s/c(=C\c4ccco4)c(=O)n3n2)cc1	-8	29	7600	9	1	4
CCCNC(=S)NNC(=O)c1cc(C2CC2)nc2ccccc12	6	15	5886	-1	0	2
Cc1nc2ccccc2c2oc(C(=O)N3CC(C)CC(C)C3)cc12 (centres undefined)	-6	9	5918	-5	0	-1
CN1C(=O)CC(c2ccco2)Sc2ccccc21 (centres undefined)	-5	32	21771*	-3	-4	1
CCCOc1ccc(-c2nn(-c3ccccc3)cc2/C=C2\SC(=S)N(C3CCS(=O)(=O)C3)C2=O)cc1 (centres undefined)	-128	18	5968	40*	49*	47*
CCC(=O)OCc1c(C(F)(F)F)nn(C)c1Sc1ccc(F)cc1	2	16	8845	-4	0	-10
Cn1c(=O)c2cc(NC(=O)OCCF)ccc2n1Cc1cccc(C(F)(F)F)c1	.	.	3992	-4	0	-1
COc1ccc(N(CC(=O)N2CCCC2)S(=O)(=O)c2ccc(NC(C)=O)cc2)cc1	0	14	4571	1	0	0
CCOC(=O)C1=C(CN2c3ccccc3CC2C)NC(=O)NC1c1ccccc1 (centres undefined)	1	17	2062	16	54*	44*
CN1C(=O)C(=Cc2ccc(N3CCCCCC3)o2)C(=O)N(C)C1=S	32	18	14036	197*	27	30*
CC(C)(C)c1[nH]nc2c1C(c1ccc(OC(=O)c3ccco3)cc1)C(C#N)=C(N)O2 (centres undefined)	-2	14	5605	9	1	-2
O=c1[nH]nc(Cc2ccc(Cl)cc2Cl)c2ccccc12	10	-33	4500	4	0	0
Cc1c(Cl)cccc1N1C(=O)c2ccccc2C1=O	14	2	25160*	-7	?	-4
COc1ccc(C(=O)NCc2cccnc2)cc1	-3	25	21373*	-3	-2	1
CCOc1ccc(CCNC(=O)c2cccc(N3CCCC3=O)c2)cc1OCC	9	16	8911	-3	0	-7
Cc1ccc(-c2csc3nc(C)n(N)c(=O)c23)o1	3	26	22183*	0	?	-1
SMILES	MazF activator	DUSP3 inh	Bead autofluor	BoNT F protease	BoNT A protease	Anthrax LF inh2
Nc1cc(N)nc(SCC(=O)Nc2ccc3c(c2)OCCCO3)n1	5	-8	3443	8	0	4
CCOc1ccc(NC(=O)CN(C2CCCCC2)S(C)(=O)=O)cc1	-10	31	22520*	0	?	-9
N#Cc1ccccc1CSc1nc(N2CCCCC2)nc(N2CCCCC2)n1	-2	21	4848	18	0	-2
O=c1[nH]c(C2CCCN(S(=O)(=O)c3ccc(F)cc3)C2)nc2c1nnn2Cc1ccccc1 (centres undefined)	0	16	21368*	4	2	0
CC1(C)C2([N+](=O)[O-])CN3CC1([N+](=O)[O-])CN(C2)C3c1ccccn1 (centres undefined)	3	29	.	.	.	.
CC1=Nn2c(nnc2-c2ccco2)SC1	2	3	22078*	3	2	0
CN1C(=O)/C(=C/c2ccc(OCc3cccc(F)c3)cc2)NC1=S	3	0	3701	19	-1	1
COC(=O)c1ccccc1NC(=O)COC(=O)CSCC(=O)N1CCOCC1	2	1	23481*	-5	-2	-4
CCOc1ccc2nc(NC(=O)c3cccc(-c4cc5ccccc5oc4=O)c3)sc2c1	-56	1	2493	5	0	0
Cc1cc(C)c2nc(-c3ccccn3)cc(C(=O)Nc3ccc(S(=O)(=O)Nc4onc(C)c4C)cc3)c2c1	-1	40	4696	0	0	-3
C=CCn1c(SCC(=O)Nc2ccc3c(c2)OCO3)nnc1-c1cc(Br)ccc1O	3	-10	24540*	-6	-1	-4
CCCCCCn1c(SCC(=O)Nc2cc(C)on2)nc2ccccc2c1=O	-7	3	16827*	-1	-2	-3
CC(C)CC12CN3CCN(CC(C3)/C1=N/O)C2	1	-9	11128	-7	-1	-5
CC(C(=O)N1CCCc2c1c(=O)oc1ccc(O)cc21)N1CCc2ccccc2C1 (centres undefined)	5	56*	3698	-34	0	-1
COc1cccc(OCc2nnc(SCC(=O)NNC(=O)C3CCCCC3)n2C)c1	-2	12	2421	-2	0	0
Cc1cccc(N2CCN(C3=NC(=O)C(=C4CCCCC4)S3)CC2)c1	3	-11	5937	2	0	-10
CCCc1n[nH]c2c1/C(=N\OCC)CC(C)(C)C2	0	-4	5534	4	-1	0
O=C(CCNc1ccc(F)cc1)c1cccc([N+](=O)[O-])c1	0	-11	20472*	-2	?	-2
O=C1CNC(=O)/C1=C/c1ccc(Br)cc1	-15	17	3735	9	4	-3
C=CCn1c(SCc2cccc3ccccc23)nnc1-c1cccnc1	0	14	21679*	3	2	2
CCC(C)NC(=O)CCCCCn1c(=O)[nH]c2cc(OC)c(OC)cc2c1=O (centres undefined)	4	33	9317	-4	2	1
O=C(CC1SC2=NCCN2C1=O)Nc1ccccc1 (centres undefined)	3	15	5735	1	0	-1
CC1CCN(c2nc3c(cc2C#N)COC(C)(C)C3)CC1	1	11	3700	-8	0	-5
COc1ccc(CC(=O)OCC(=O)Nc2cccc(Br)c2)cc1	10	9	2088	4	0	-3
O=C(CSc1ncn[nH]1)Nc1ccccc1Sc1ccccc1	6	19	23235*	0	?	-4
COc1ccc(NC(=O)CN2C(=O)C(C)Oc3ccc(C)cc32)cc1 (centres undefined)	6	-23	4418	?	0	11
